# Results published in PubChem BioAssay AID434931 (National Center for Advancing Translational Sciences (NCATS), 2010).
# Records with an inconclusive call do not appear. Active and inactive are the calls of the source. Calls follow the shape of the dose curve; as a rule, active = well fitted inhibition curve with a large enough effect; inconclusive = small, poorly fitted or top-dose-only effect, or another doubt; inactive = no such curve, though single readings can be large or run the other way.
# Target: Neuropeptide S receptor (Homo sapiens) (UniProt Q6W5P4)
# Experiment: Confirmation Concentration-Response Assay for Antagonists of the Neuropeptide S Receptor: Robust Characterization of Calcium Signal Transduction
# Details: CHO-NPSR cells, NPS-induced calcium fluorescence (FDSS); series mostly up to 31.6 µM
# Source text: NIH Chemical Genomics Center [NCGC] NIH Molecular Libraries Probe Production centers Network [MLPCN] MLPCN Grant: X01-DA026210-01 Assay Submitter (PI): Heilig, Markus Alexander NCGC Assay Overview: Neuropeptide S receptor (NPSR), previously known as GPR154, is a recently de-orphanized G protein coupled receptor. Its endogenous ligand is the 20 amino acids peptide Neuropeptide S (NPS). […] NPS and its receptor are found in various tissues. Specifically they are highly expressed in brain areas that have been implicated in modulation of arousal, stress and anxiety. Central administration of NPS in mice produces an unusual profile of activity by inducing wakefulness and arousal, while at the same time suppressing anxiety. Therefore, NPSR may represent a novel drug target for the treatment of sleep and anxiety disorders. To identify NPSR antagonists, we developed a cell-based assay with transfected NPS receptor. NPS can stimulate the production of cAMP as well as release intracellular calcium in Chinese hamster ovary cells stably expressing NPS receptor. This change in intracellular calcium can be detected using a calcium indicator dye on a calcium imaging plate reader system (FDSS). This particular assay uses a high density of sampling across concentration-response space to establish more confidence estimates of potency.
# NCGC Assay Protocol Summary: A Chinese hamster ovary (CHO) cell line stably expressing the NPS receptor (CHO-NPSR) was obtained from Dr. Heilig lab at NIAAA and maintained in F-12 Kaighn's media (Invitrogen, Carlsbad, CA, 21127) supplemented with 10 % FBS, 100 units/ml penicillin, 100 ug/ml streptomycin and 250 ug/ml geneticin at 37C, 5% CO2 in a humidified atmosphere. Before the assay, aliquots of cells were frozen and stored at -135C. The assay was performed on a FDSS-7000 kinetic plate reader in 1536-well format. For both agonist (1-220s) and antagonist (221-400s) phases, the maximums of kinetic fluorescence responses were converted separately into text files using the instrument's software data export utility. Data for agonist response were normalized to the controls for basal activity (DMSO only) and 100% activation (NPS). […] AC50 values were determined from concentration-response data modeled with the standard Hill equation. NPS 1536-well FDSS assay protocol: (1) Frozen CHO-NPSR cells were thaw, washed once with fresh media and resuspended in F-12 Kaighn's media supplemented with 10 % FBS, 100 units/ml penicillin and 100 ug/ml streptomycin. Cells were plated at 3 ul/well (1200 cells) to black, clear-bottom, tissue-culture treated 1536-well plates, and then cultured at 37C, 5 % CO2 for 16 to 30 hours. (2) Add 3 ul of calcium dye (from High Performance PBX Calcium Assay Kit, BD Biosciences). The calcium dye was prepared according to the manufactory's instruction. (3) Incubation at 37C, 5 % CO2 for 60 to 120 min. (4) Load plates to FDSS-7000. The following steps were performed on FDSS-7000. (5) Record fluorescent background (Ex 480 nm, Em 520-560 nm) for 10 s. (6) Add 23 nl/well of compound in DMSO solution. The final titration for each compound was between 0.6 nM and 46 uM. Record agonist response for 210 s. (7) Add 2 ul of stimulation reagent (1X HBSS buffer, 0.1% BSA, 60 nM NPS). Record antagonist response for 140 s. Keywords: MLSMR, MLPCN, NIH Roadmap, qHTS, NCGC, NPS, Neuropeptide S Antagonists
# Neuropeptide S receptor (Homo sapiens), sequence (Q6W5P4 whole entry, looked up): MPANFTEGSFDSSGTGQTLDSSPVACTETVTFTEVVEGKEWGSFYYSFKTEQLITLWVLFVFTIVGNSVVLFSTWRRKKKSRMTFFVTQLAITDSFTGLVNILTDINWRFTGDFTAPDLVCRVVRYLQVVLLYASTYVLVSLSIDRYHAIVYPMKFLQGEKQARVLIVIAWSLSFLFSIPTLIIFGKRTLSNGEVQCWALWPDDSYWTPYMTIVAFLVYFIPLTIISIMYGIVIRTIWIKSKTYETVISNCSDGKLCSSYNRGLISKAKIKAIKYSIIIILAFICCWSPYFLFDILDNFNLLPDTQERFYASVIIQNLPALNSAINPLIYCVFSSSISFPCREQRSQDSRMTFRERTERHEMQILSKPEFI
row,Compound,Potency
1,N=c1c2c(ncn1-c1ccccc1)Oc1ccc3ccccc3c1C2c1ccc2c(c1)CCO2 (centres undefined),0.124 µM (active)
2,COc1cccc(C2c3c(ncn(-c4ccccc4OC)c3=N)Oc3ccc4ccccc4c32)c1 (centres undefined),1.24 µM (active)
3,CCOC(=O)CCCC(=O)Nc1ncnc2c1C(c1ccccc1)c1c(ccc3ccccc13)O2 (centres undefined),2.2 µM (active)
4,CC(C)(C)OC(=O)Nc1ncnc2c1C(c1ccccc1)c1c(ccc3ccccc13)O2 (centres undefined),inactive
5,O=C(CCc1ccccc1)Nc1ncnc2c1C(c1ccccc1)c1c(ccc3ccccc13)O2 (centres undefined),1.96 µM (active)
6,N=c1c2c(ccn1CCCCc1ccccc1)Oc1ccc3ccccc3c1C2c1ccccc1 (centres undefined),inactive
7,N=c1c2c(ccn1Cc1ccccc1)Oc1ccc3ccccc3c1C2c1ccccc1 (centres undefined),3.91 µM (active)
8,COc1cccc(C2c3c(ncn(-c4cccc(Br)c4)c3=N)Oc3ccc4ccccc4c32)c1 (centres undefined),2.46 µM (active)
9,COc1ccc(C2c3c(ncn(CCN4CCOCC4)c3=N)Oc3ccc4ccccc4c32)cc1OC (centres undefined),0.438 µM (active)
10,O=C(c1ccccc1)N(C(=O)c1ccccc1)c1ncnc2c1C(c1ccccc1)c1c(ccc3ccccc13)O2 (centres undefined),0.438 µM (active)
11,COc1cccc(C2c3c(ncn(-c4ccc(-c5ccccc5)cc4)c3=N)Oc3ccc4ccccc4c32)c1 (centres undefined),inactive
12,COc1ccc(C2c3c(ncn(CCCc4ccccc4)c3=N)Oc3ccc4ccccc4c32)cc1OC (centres undefined),3.91 µM (active)
13,CCOC(=O)c1ccc(-n2cnc3c(c2=N)C(c2cccc(OC)c2)c2c(ccc4ccccc24)O3)cc1 (centres undefined),2.46 µM (active)
14,COc1cccc(C2c3c(ncn(CCN4CCOCC4)c3=N)Oc3ccc4ccccc4c32)c1 (centres undefined),1.74 µM (active)
15,N#CC1=C(NC=NCc2ccccc2)Oc2ccc3ccccc3c2C1c1ccccc1 (centres undefined),0.779 µM (active)
16,COc1cccc(C2c3c(ncn(-c4cccc(F)c4)c3=N)Oc3ccc4ccccc4c32)c1 (centres undefined),0.0695 µM (active)
17,COc1ccc(C2c3c(nc(C)[nH]c3=O)Oc3ccc4ccccc4c32)cc1OC (centres undefined),inactive
18,Nc1ncnc2c1C(c1ccccc1)c1c(ccc3ccccc13)O2 (centres undefined),0.139 µM (active)
19,CCOC(=O)CC(=O)Nc1ncnc2c1C(c1ccccc1)c1c(ccc3ccccc13)O2 (centres undefined),0.552 µM (active)
20,COc1cccc(C2c3c(ncn(CCCN4CCOCC4)c3=N)Oc3ccc4ccccc4c32)c1 (centres undefined),1.39 µM (active)
21,COc1cccc(C2c3c(ncn(-c4ccccc4Cl)c3=N)Oc3ccc4ccccc4c32)c1 (centres undefined),4.38 µM (active)
22,N=c1c2c(ccn1CCCc1ccccc1)Oc1ccc3ccccc3c1C2c1ccccc1 (centres undefined),3.48 µM (active)
23,COc1cccc(C2c3c(ncn(-c4ccc(C)cc4)c3=N)Oc3ccc4ccccc4c32)c1 (centres undefined),2.46 µM (active)
24,S=P(c1ccccc1)(c1ccccc1)c1c[n+](C/C=C/c2ccccc2)c2ccccn12,0.0318 µM (active)
25,COc1cccc(C2c3c(ncn(-c4cccc(C)c4)c3=N)Oc3ccc4ccccc4c32)c1 (centres undefined),3.91 µM (active)
26,COc1cccc(C2c3c(ncn(-c4ccccc4SC)c3=N)Oc3ccc4ccccc4c32)c1 (centres undefined),0.0246 µM (active)
27,COc1cccc(C2c3c(ncn(-c4ccc(C(C)(C)C)cc4)c3=N)Oc3ccc4ccccc4c32)c1 (centres undefined),1.24 µM (active)
28,CCOC(=O)CCC(=O)Nc1ncnc2c1C(c1ccccc1)c1c(ccc3ccccc13)O2 (centres undefined),1.24 µM (active)
29,O=C(Cc1ccccc1)Nc1ncnc2c1C(c1ccccc1)c1c(ccc3ccccc13)O2 (centres undefined),1.1 µM (active)
